Experimental data reported in PubChem BioAssay AID1053125 (Broad Institute, 2014).
Potency and affinity values are given separately. The source made the active and inactive calls.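 Rule for the calls: active = viability loss whose fitted half-maximal concentration is at most twice the top valid tested dose; inconclusive = flat curve with 30 to 70% loss, or poor fit; inactive = the rest.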

Assay: viability loss in HepG2 liver cells – cell-based, ATP luminescence, cherry-pick, set 6, cytotoxicity control, dose response (AID 1053125);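 note: negative values mean loss of viability signal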
Conditions: ATP luminescence (CellTiter-Glo), 72 h; series mostly up to 26 µM; activity change, negative = cytotoxicity: at the top concentration

| SMILES | activity change, negative = cytotoxicity |
| --- | --- |
| O=C(Cc1csc(-c2ccccc2)n1)NCc1ccccc1F | 1.41% (inactive) |
| CCN(CC)c1ccc2cc(S(=O)(=O)c3ccc(Cl)cc3)c(=O)oc2c1 | -11.5% (inactive) |
| O=C(CCCN1C(=O)CSc2ncccc21)N1CCN(Cc2ccccc2)CC1 | -10.3% (inactive) |
| O=C(O)c1ccc(N2N=C(c3ccccc3)CC2c2ccccc2)cc1 (stereo not drawn) | -12.1% (inactive) |
| O=C(O)c1[nH]c2ccccc2c1C(c1cc(Br)ccc1O)c1c(C(=O)O)[nH]c2ccccc12 | -3.21% (inactive) |
| Cc1c2c(n3c(nc4ccccc43)c1C#N)N(CCN1CCOCC1)CC2 | -7.79% (inactive) |
| O=C(O)c1ccc(N/N=C/c2ccc(-c3ccccc3Cl)o2)cc1 | -1.29% (inactive) |
| O=C(O)c1cccc(Nc2nc(-c3cc4ccccc4oc3=O)cs2)c1 | 1.67% (inactive) |
| COc1cccc(N2CCN(C(=O)C3CCCN(S(=O)(=O)c4cnc[nH]4)C3)CC2)c1 (stereo not drawn) | 29.5% (inactive) |
| Cc1ccc(-n2nnnc2CNC(=O)C(=O)c2c[nH]c3ccccc23)cc1C | -9.06% (inactive) |
| CCCCN1C=C(C(=O)OC)C(c2ccccc2Cl)C(C(=O)OC)=C1 | 11.9% (inactive) |
| O=C(NS(=O)(=O)c1ccc(Cl)s1)c1ccccc1 | -5.86% (inactive) |
| CN(C)/C=C/C(=O)c1c(F)cccc1F | 12% (inactive) |
| Cc1ccc2c(c1)-c1c(cnn1CC(=O)Nc1ccccc1N1CCN(C)CC1)CO2 | -11.7% (inactive) |
| N#C/C(=C\c1ccco1)C(=O)Nc1cccc2ncccc12 | -5.39% (inactive) |
| Cc1c(C=O)c2ccccn2c1C(=O)c1cccs1 | 1.65% (inactive) |
| CCn1c(=N)c(C(=O)NCCCOC)cc2c(=O)n3cccc(C)c3nc21 | 65.3% (inactive) |
| Cc1cc(-c2ccccc2)c2ccc(NC(=O)C(C)(C)C)nc2n1 | -0.045% (inactive) |
